Assay outcomes from PubChem BioAssay.
ELG1 genotox: qHTS screen for small molecules that induce genotoxicity in human embryonic kidney (HEK293T) cells expressing luciferase-tagged ELG1; HEK293T ELG1-luciferase reporter, luminescence, 16 h; Potency, µM (series often up to 46 µM), most hits filed as activators; 1.3% of 330,000 active; AID 504466, 2011; also: nearly all actives have a fitted effect of over 60% in size
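ELG1-luciferase HEK293T cells, 2,000/well; compound pinned in; 16 hr, 37 °C, 5% CO2; ONE-Glo, 30 min RT; luminescence on CCD imager.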
NPC1 promoter act: qHTS Assay for NPC1 Promoter Activators; Potency, µM (doses to about 9.22 µM), most hits filed as activators; AID 485313, 2010; Huh7 NPC1 promoter luciferase reporter, 24 h; 2.4% of 320,000 active; also: nearly all actives have a fitted effect of over 60% in size
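In 1536-well qHTS, Huh7 cells harboring an NPC1 promoter–luciferase construct received compound for 24 h; activation was quantified by luminescence following luciferase reagent addition.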
Luc counter: Counterscreen for Luciferase (Kinase-Glo TM) Inhibition; Potency, µM (doses to about 38.3 µM), hits mostly inhibitors; 0.28% of 200,000 active; Luciferin 4-monooxygenase (Photuris pensylvanica), Q27757; Kinase-Glo luciferase, ATP luminescence, 8 min; also: nearly all actives have a fitted effect of over 60% in size
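Light output from Kinase-Glo luciferase with luciferin and 10 uM ATP in 50 mM imidazole pH 7.2, KCl, MgCl2, Tween 20, BSA; compound pin-delivered, 8-min ambient incubation, then luminescence read.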
Rab9 prom act: qHTS Assay for Rab9 Promoter Activators; AID 485297, 2010; Huh7 Rab9 promoter-luciferase reporter, luminescence, 24 h; 2.8% of 320,000 active; Potency, µM (highest dose often 9.22 µM), actives largely listed as activators; also: nearly all actives have a fitted effect of over 60% in size
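Huh7 cells stably carrying Rab9 promoter–luciferase reporter, plated 1500 cells/well, compound added after 2 h and incubated 24 h at 37 °C; luciferase luminescence then read after 10 min with detection reagent.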
FLuc modulator: qHTS profiling assay for firefly luciferase inhibitor/activator using purifed enzyme and Km concentrations of substrates (counterscreen for miR-21 project); purified FLuc, Km substrates, luminescence inhibition; Potency, µM (doses to about 57.5 µM), most hits filed as inhibitors; 6.9% of 360,000 active; also: nearly all actives have a fitted effect of over 55% in size
Target sequence (P08659 whole entry, looked up): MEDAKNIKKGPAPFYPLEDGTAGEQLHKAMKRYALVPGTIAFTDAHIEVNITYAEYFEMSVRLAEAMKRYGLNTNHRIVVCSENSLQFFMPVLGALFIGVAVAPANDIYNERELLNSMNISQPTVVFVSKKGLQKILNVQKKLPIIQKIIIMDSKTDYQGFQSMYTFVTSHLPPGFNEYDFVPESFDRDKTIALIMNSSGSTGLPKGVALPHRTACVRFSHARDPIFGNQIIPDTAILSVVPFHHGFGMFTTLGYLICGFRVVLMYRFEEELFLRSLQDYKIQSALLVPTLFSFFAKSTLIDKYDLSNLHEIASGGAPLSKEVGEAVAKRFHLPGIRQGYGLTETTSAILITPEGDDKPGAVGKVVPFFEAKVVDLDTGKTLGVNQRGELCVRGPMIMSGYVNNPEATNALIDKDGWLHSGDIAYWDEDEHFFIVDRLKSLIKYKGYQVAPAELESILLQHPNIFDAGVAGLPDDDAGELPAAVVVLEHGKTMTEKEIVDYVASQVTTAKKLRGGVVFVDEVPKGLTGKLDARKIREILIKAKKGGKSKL
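Purified P. pyralis luciferase, 10 nM final, with Km-level 10 uM D-luciferin and 10 uM ATP in 50 mM Tris acetate pH 7.5, 10 mM Mg acetate, 0.01% Tween-20, 0.05% BSA; 6-point qHTS titration about 60 µM downward; luminescence read.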
SMN2 splice up: qHTS Assay for Enhancers of SMN2 Splice Variant Expression; HEK293 SMN2-luciferase splicing reporter, luminescence, 30-36 h; Potency, µM (series often up to 46.1 µM), hits mostly activators; 2.8% of 210,000 active; also: nearly all actives have a fitted effect of over 55% in size
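HEK293 cells carry an SMN2 […]–luciferase reporter in which exon 7 inclusion puts luciferase in frame. Cells were plated 10-12 h before compound addition, then incubated 30-36 h at 37C. ONE-Glo luminescence was read; sodium butyrate at 4.5 mM final served as control.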
A number is an active result; - = inactive; ? = inconclusive; . = no result shown; [ ] = remark or other dose. This is a sample that favours compounds with a hit; in the whole collection about 7.5% have one here. Calls follow the shape of the dose curve; as a rule, active = well fitted curve in the direction sought with a large enough effect; inconclusive = small, poorly fitted or top-dose-only effect, or another doubt; inactive = no such curve, though single readings can be large; an effect the other way counts as inactive or inconclusive.

SMILES	ELG1 genotox	NPC1 promoter act	Luc counter	Rab9 prom act	FLuc modulator	SMN2 splice up
CCN(C(=O)COC(=O)c1cc(OC)ccc1Br)C1CCS(=O)(=O)C1 (stereo not drawn)	-	.	.	.	.	.
C/C(=N/NC(=O)c1cc(C2CC2)[nH]n1)c1cccs1	?	0.35µM	?	0.28µM	1.5µM	2.5µM
Cc1cc(NC(=O)c2ccco2)ccc1-n1cnnn1	?	?	-	?	21µM	-
C/C(N[C@@H]1CSCC1O)=C1/C(=O)CC2[C@@H]1C2(C)C (stereo partly drawn)	.	.	-	.	.	-
Cc1ccc(C)c(OCc2cc(C(=O)N3CCN(C(=O)c4ccco4)CC3)no2)c1	?	3.16µM	.	4.47µM	19µM	.
CC(C)N(C(C)C)S(=O)(=O)c1ccc(N2CCc3ccccc3C2)nc1	?	?	.	3.98µM	13.5µM	.
COc1ccc(NC(=O)Nc2cnccn2)cc1OC	-	-	.	-	-	.
O=C(Nc1ccccc1)c1ccc(-c2ccc(F)cc2)s1	7.3µM	?	-	?	?	?
O=C(Nc1nc2ccccc2c2nc3ccccc3n12)c1ccc(F)cc1	-	-	-	-	-	-
O=C(CN1C(=O)COc2ccc(S(=O)(=O)NC3CCCC3)cc21)NCc1ccccc1Cl	.	.	.	.	-	.
O=C(Oc1ccc(-c2csnn2)cc1)C1CC1	-	-	.	-	17µM	.
CCOC(=O)N1CCc2c(sc3c2c(=O)n(CCc2ccccc2)c(=O)n3CC(=O)Nc2ccc(C)cc2)C1	.	.	.	.	-	-
CCOC(=O)c1c(C)[nH]c(C)c1S(=O)(=O)NCC(=O)Nc1ccc(CC)cc1	.	.	.	.	-	.
Nc1nc(-c2ccccn2)nc(N)c1Cc1ccccc1F	-	?	-	?	15µM	-
COc1ccccc1CCNC(=O)CCCn1c(=O)c2cccn2c2cccnc21	.	.	.	.	-	-
Cc1ccc(OC(=O)c2cccnc2)cc1	-	-	-	-	?	-
O=C(O)c1cccc2c(/C=N/Nc3ccccn3)c[nH]c12	-	?	.	2.8µM	8.5µM	.
Cc1cc(C(=O)Nc2cccc(O)c2)c(C)o1	?	-	-	-	?	-
Cc1ccccc1NC(=O)C(=O)Nc1ccccc1C	?	1.3µM	.	0.89µM	?	.
O=C(OCc1cc(=O)n2c(n1)sc1ccccc12)c1ccc(O)cc1	?	-	-	-	?	20µM
O=C(NC1CCCCCC1)c1ccc(N2CCCC2=O)cc1	9.2µM	4µM	-	3.2µM	13µM	13µM
Cc1ccc(-c2nc3cc(Cl)ccc3o2)cc1NC(=O)COc1ccc(F)cc1	.	.	.	.	-	.
COc1ccc(-c2noc(-c3cccc(OC)c3OC)n2)cc1	.	.	.	.	2.4µM	13µM
CCOc1ccc(NC(=O)Cn2c(CCC(=O)O)ccc2-c2ccc(Cl)cc2)cc1	.	.	.	.	?	-
COc1ncc2nc(CCc3ccccc3)c(=O)n(Cc3cccs3)c2n1	.	.	-	.	.	-
SMILES	ELG1 genotox	NPC1 promoter act	Luc counter	Rab9 prom act	FLuc modulator	SMN2 splice up
COCC(=O)OCC(=O)c1cc(C)n(-c2ccc(Br)cc2)c1C	-	-	-	-	12µM	-
CCc1ccc(-c2ccc(C(=O)O)cc2)nc1	-	?	-	3.5µM	8.5µM	?
Cc1c(C(=O)N2CCCC2)c(S(=O)(=O)Nc2ccccc2)c(C)n1C	-	-	.	-	-	.
O=C(OCC(=O)N1CCOCC1)c1ccccc1O	?	?	.	4µM	24µM	.
COc1cccc(CNC(=O)C(C)n2ncn3cccc3c2=O)c1OC (stereo not drawn)	.	.	.	.	6µM	.
NC(=O)c1ccccc1NC(=O)Nc1cccc(Cl)c1Cl	-	-	-	-	-	-
COC(=O)c1sccc1N/N=C/c1cccc(Oc2ccccc2)c1	2.3µM	3.2µM	?	2.2µM	1.9µM	?
Nc1c(-c2ccc(Cl)cc2)cnn1-c1cccc(C(F)(F)F)c1	-	?	-	?	?	-
C/C(=N\NC(=O)c1cccs1)c1ccc(C(=O)O)s1	?	-	.	-	-	.
c1ccc2c(c1)CCCN2c1nc2ccccc2n2cnnc12	-	-	-	-	15.1µM	-
CC(=O)Nc1ccc(NC(=O)COC(=O)c2c3c(nc4ccccc24)CCN(Cc2ccccc2)C3)cc1	-	-	.	-	8.5µM	.
O=C(O)c1cccc(S(=O)(=O)Nc2cccc3ccccc23)c1	-	-	.	-	24µM	.
COc1ccc(-c2nc(-c3cccs3)no2)cc1	?	0.32µM	.	0.1µM	0.085µM	.
COC(=O)C/C=C/[C@@H](C)[C@H](NC(=O)OCC(Cl)(Cl)Cl)c1cccc(OC)c1	.	.	-	.	.	-
CC(C)(C)n1ncc2c(=O)n(CC(=O)c3ccccc3)cnc21	-	?	-	4.5µM	24µM	13µM
N[C@H](Cc1cc(I)c(Oc2cc(I)c(O)c(I)c2)c(I)c1)C(=O)O	.	.	-	.	.	-
Cc1nc(N2C(=O)c3oc4ccccc4c(=O)c3C2c2cccc(OCCC(C)C)c2)sc1C (stereo not drawn)	.	.	.	.	-	-
Cc1cc2nc(-c3ccc(SCC(=O)N4CCc5ccccc54)nc3)[nH]c2cc1C	?	1.1µM	-	0.5µM	0.13µM	2.5µM
O=C(c1ccccc1Br)N(Cc1ccccc1F)C1CCS(=O)(=O)C1 (stereo not drawn)	.	.	.	.	-	-
Cc1ccc(Nc2nc(-c3ccc(O)c(O)c3)cs2)nc1	?	-	-	-	3µM	.
COc1ccc(/C=N/N2C(=O)c3ccccc3C2=O)cc1	-	-	14µM	-	2.1µM	-
O=C(CCCCCn1c(=O)c2sccc2n(CC(=O)Nc2cccc(Cl)c2)c1=O)NCc1ccc2c(c1)OCO2	.	.	.	.	-	-
CCNCC(=O)N1c2ccccc2CCc2ccc(NC(=O)OCC)cc21	-	-	.	-[1.84 µM]	-	.
O=c1oc(CCO)cc2ccc(C#Cc3ccsc3)cc12	?	?	.	3.98µM	?	.
O=C(C1CCC1)N1CCc2cc(S(=O)(=O)NCCc3ccccc3)ccc21	.	.	.	.	-	-
SMILES	ELG1 genotox	NPC1 promoter act	Luc counter	Rab9 prom act	FLuc modulator	SMN2 splice up
Cc1ccc(C)c(NC(=S)c2nc3ccccc3s2)c1	-	?	-	?	?	?
COc1ccc(NC(=O)C(c2ccc(C)cc2)N(C)C(=O)/C=C\c2ccc3c(c2)OCO3)cc1 (stereo not drawn)	.	.	.	.	-	-
Cc1noc(NS(=O)(=O)c2ccc(NC(=O)COc3ccccc3Br)cc2)c1C	.	.	.	.	?	-
O=C(O)c1cc(N/N=C/c2ccc(-c3ccccc3)cc2)ccc1Cl	0.461µM	0.0891µM	.	0.1µM	0.757µM	.
c1ccc(Sc2ncnc3c2oc2ccccc23)nc1	?	?	-	?	21µM	-
COC(=O)[C@@]1(Cc2ccc(OC)cc2)[C@H]2c3cc(C(=O)N(C)C)n(CCF)c3C[C@H]2CN1C(=O)c1ccccc1	.	.	-	.	.	-
O=[N+]([O-])c1cc(C2Nc3cccc4cccc(c34)N2)ccc1Cl	-	?	-	-	-	-
C(=N\Nc1nc(Nc2ccccc2)nc(Nc2ccccc2)n1)/c1cccnc1	-	-	-	-	?	-
